# Source: PubChem BioAssay (EPA / NIEHS)
# Active and inactive are the calls of the source. How the source made its calls: active means hit-call score of the fitted dose curve at least 0.9, where 1 is the maximum; inactive means score below 0.9.
# Assay: ATG_EGR_CIS: Attagene CIS-FACTORIAL HepG2 Assay for human Early Growth Response 1 (EGR1) (AID 2282938)
# Conditions: HepG2 Attagene CIS-FACTORIAL EGR reporter mRNA; actives raise or lower the signal
# How it was run: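 After 24 h compound exposure, RNA from reporter-transfected HepG2 cells was reverse-transcribed, PCR-amplified, fluorescently labelled and resolved by capillary electrophoresis. EGR1 reporter transcript changes, up or down, were fitted against DMSO, reflecting endogenous transcription-factor activity.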
Structure (SMILES),outcome,AC50
c1ccc2c(c1)sc1ccccc12,inactive,–
Nc1ccc(Cl)cc1,inactive,–
Nc1ccc2ccccc2c1,inactive,–
Nc1ccc([N+](=O)[O-])cc1Cl,inactive,–
CCOP(=S)(OCC)SCSCC,inactive,–
CCOP(=S)(S)OCC,inactive,–
OCC(F)(F)OC(F)(F)C(F)(F)OC(F)(F)C(F)(F)OC(F)(F)F,inactive,–
O=C(O)C(F)(F)C(F)(F)C(=O)O,inactive,–
Cc1cc(C)c(C(=O)P(=O)(c2ccccc2)c2ccccc2)c(C)c1,–,41.3 µM (active)
CC(C)(C)OOC(C)(C)C,inactive,–
Cn1[nH]nnc1=S,inactive,–
CCOP(=S)(Oc1ccc([N+](=O)[O-])cc1)c1ccccc1 (centres undefined),inactive,–
FC(F)(F)C(F)(C(F)(F)F)C(F)(F)C(F)(F)CC1CO1 (centres undefined),inactive,–
CCOC(=O)c1ccccc1N,inactive,–
Oc1ccccc1Br,inactive,–
CCOc1ccc(C(C)(C)COCc2cccc(Oc3ccccc3)c2)cc1,inactive,–
CCCCc1ccccc1,inactive,–
CC1=C(C(=O)Nc2ccccc2)S(=O)(=O)CCO1,–,10.7 µM (active)
ClC(Cl)=C(c1ccc(Cl)cc1)c1ccccc1Cl,inactive,–
CCCCC(CC)COC(=O)c1c(Br)c(Br)c(Br)c(Br)c1C(=O)OCC(CC)CCCC (centres undefined),inactive,–

Structure (SMILES),outcome,AC50
OCC(F)(F)OC(F)(F)C(F)(F)OC(F)(F)C(F)(F)OC(F)(F)CO,inactive,–
COP(=O)(O)OC,inactive,–
Clc1ccc(Oc2ccccc2)cc1,inactive,–
N#Cc1ccc(O)cc1,inactive,–
O=C(O)C1C(C(=O)O)C2(Cl)C(Cl)=C(Cl)C1(Cl)C2(Cl)Cl (centres undefined),inactive,–
CC(O)C#N (centres undefined),inactive,–
CCN(CC)c1ccccc1,inactive,–
CC(C)Nc1ccc(Nc2ccccc2)cc1,inactive,–
OCC1CO1 (centres undefined),inactive,–
CCCCC(CC)COP(=O)(Oc1ccccc1)Oc1ccccc1 (centres undefined),–,57.6 µM (active)
CCCCCCCc1ccc(O)cc1,inactive,–
ClC(Cl)c1ccccc1,inactive,–
COP(N)(=S)OC,inactive,–
CCCCN(CCCC)N=O,inactive,–
CC(C)(C)N(NC(=O)c1ccc(Cl)cc1)C(=O)c1ccccc1,inactive,–
c1ccc2c(c1)Nc1ccccc1S2,inactive,–
O=P(Oc1ccccc1)(Oc1ccccc1)Oc1ccccc1,–,33.4 µM (active)
CCNc1nc(Cl)nc(NC(C)(C)C)n1,inactive,–
O=NN1CCCC1,inactive,–
